The list is not random: actives were taken first. Their share in the collection is about 3.4%.
Bst PK mod: pyruvate kinase (B. stearothermophilus) modulation; Potency, µM; purified pyruvate kinase, luminescence ATP production; ribose 5-phosphate activator present at AC10; AID 361; hit rate 1.2% among 51,000; in the data active means potency below about 11 µM; inconclusive means mostly about 12 µM to 25 µM;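 the screen sought inhibitors and activators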
GBA mod: modulators of human glucocerebrosidase; P04062; purified enzyme, resorufin glucoside fluorescence (screen aimed at inhibitors), 20 min; Potency, µM; hit rate 1.1% among 48,000; in the data active means potency below about 15 µM; inconclusive means mostly about 16 µM to 33 µM;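 further: the screen sought inhibitors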
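Wild-type enzyme at 0.2 nM final in 50mM citric acid/KH2PO4, 10mM sodium taurocholate, 0.01% tween-20, pH 5.9, with resorufin beta-D-glucopyranoside at 30 uM final. Compounds titrated, 20 min at RT, red fluorescence read; AC50 from titration.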
FLuc inh: firefly luciferase inhibition. Potency, µM (series often up to 57.1 µM), hits mostly inhibitors. hit rate 2.2% among 72,000. AID 411. P08659. purified firefly luciferase, luminescence, 8 min; active means well fitted inhibition curve with a large enough effect; inconclusive means small, poorly fitted or top-dose-only effect; further: nearly all actives have a fitted effect of over 40% in size
Target sequence (P08659 whole entry, looked up): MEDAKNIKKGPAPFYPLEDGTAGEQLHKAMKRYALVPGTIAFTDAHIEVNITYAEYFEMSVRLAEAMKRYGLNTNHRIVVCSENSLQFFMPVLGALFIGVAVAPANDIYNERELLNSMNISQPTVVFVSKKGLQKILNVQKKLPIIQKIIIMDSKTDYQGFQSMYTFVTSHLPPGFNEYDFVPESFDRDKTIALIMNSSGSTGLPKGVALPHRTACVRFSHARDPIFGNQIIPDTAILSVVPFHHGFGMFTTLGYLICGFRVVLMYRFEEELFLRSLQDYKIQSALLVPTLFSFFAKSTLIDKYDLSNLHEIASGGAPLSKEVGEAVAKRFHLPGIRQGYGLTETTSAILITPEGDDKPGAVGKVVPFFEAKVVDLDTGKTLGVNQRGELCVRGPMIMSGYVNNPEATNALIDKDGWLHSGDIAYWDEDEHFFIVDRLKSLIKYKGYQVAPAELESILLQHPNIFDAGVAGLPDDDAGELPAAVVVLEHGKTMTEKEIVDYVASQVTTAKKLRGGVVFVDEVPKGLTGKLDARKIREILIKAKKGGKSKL
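Here, luciferase activity is measured as luminescence following an 8 min room-temperature reaction at 10 uM ATP, pH 7.2. Every library sample is titrated.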
Hits are given with their value; – = inactive; ? = inconclusive; · = no result given; [ ] = remark or other dose.

SMILES | Bst PK mod | GBA mod | FLuc inh
NC(=O)c1sc2nccc(Nc3ccccc3)c2c1N | – | – | –
CCC(C)(C)C(=O)O[C@@H]1C[C@H](C)C=C2C=C[C@H](C)[C@@H](CC[C@H]3C[C@@H](O)CC(=O)O3)[C@H]21 | · | · | –
O=C(N/N=C\c1ccc2c(c1)CCC2)c1ccccc1O | · | · | 3.16µM
CN(C)C(=O)c1ccc(-c2ccc3ncnc(NCc4ccccc4)c3c2)cc1 | · | · | –[2.29 µM]
Cc1ccc(C)c(N(C(=O)Cn2nnc(-c3cccs3)n2)C(C(=O)NC2CC2)c2ccc(C)o2)c1 (stereo not drawn) | – | 12.1 | –
CC1=C(\C=C/C(C)=C/C=C\C(C)=C\CO)C(C)(C)CCC1 | · | · | –[11.4 µM]
O=C(Nc1ccc(-c2cn3ccsc3n2)cc1)C1CCCC1 | 2.43 | ? | 2.51µM
Cc1cccc(N(C)S(=O)(=O)c2ccc3[nH]cc(C(=O)N4CCOCC4)c(=O)c3c2)c1 | – | – | –
CO[C@H]1COC(=O)CCC[C@H](C)[C@@H](OC)COC(=O)C/C=C\[C@@H]1C | · | · | –[11.4 µM]
CCCCC(=O)Nc1ccc(NC(=O)c2ccc3c(c2)OCO3)cc1OC | · | – | ?
COCCN1Cc2cccc(C(=O)Nc3ccc(S(=O)(=O)N4CCCCC4)cc3)c2C1=O | – | 15 | –
COc1ccc(-c2cc(=O)c3c(O)cc(O)cc3o2)cc1 | · | · | 10µM
Cc1nc(NC(=O)c2ccccc2)sc1-c1csc(N)n1 | – | – | 16µM
COCn1c(-c2cccc(Br)c2)nc2ccccc21 | · | · | –
COc1ccc(NC(=O)c2ccc(NS(=O)(=O)c3c(C)noc3C)cc2)cc1OC | – | 0.29 | –
Cc1ccccc1CS(=O)(=O)CCC(=O)NCCCN1CCN(c2ccccc2F)CC1 | – | – | –
COCCn1c(=O)c(C)nc2cnc(N3CCN(C)CC3)nc21 | · | · | –[11.4 µM]
COc1ccccc1C(=O)Nc1ccc2c(c1)nc1n2CCSC1 | 5.61 | ? | 5.01µM
COc1ccc(Cc2nnc(SCC(=O)Nc3ncc(C)s3)o2)cc1 | – | – | –
CC(=O)Nc1ccc(-c2cn3ccsc3n2)cc1 | ? | – | 15.8µM
O=C1COC(c2ccccc2O)=NN1CCCN1CCCC1 | · | · | –[11.4 µM]
Cc1ccc(-n2nc3ccc(N)cc3n2)cc1 | · | · | 2µM
Cc1noc(C)c1S(=O)(=O)Nc1ccc(C(=O)NCCc2ccccc2)cc1 | – | 1.6 | –
Cc1cc(N=Cc2c(O)n(-c3ccc4c(c3)OCO4)c(=O)c3ccccc23)ccn1 | – | 10.9 | –
O=C(Oc1ccccc1)N1CCC2(CC1)CN(c1ncccn1)C2 | · | · | –[11.4 µM]
SMILES | Bst PK mod | GBA mod | FLuc inh
O=C(Nc1cccc(F)c1)N1CC[C@@]2(CCCN(C(=O)c3ccncc3)C2)C1 | · | · | –[11.4 µM]
CCOC(=O)c1c(C)[nH]c(C(=O)COC(=O)c2ccncc2)c1C | – | – | –
COc1ccc(-c2nc(N)ncc2-c2csc(C)n2)c(O)c1 | – | – | –
Cc1nnc(NC(=O)C2CCCN(S(=O)(=O)Cc3ccccc3)C2)s1 (stereo not drawn) | – | ? | –
CN1C[C@H](C(=O)N[C@]2(C)O[C@@]3(O)[C@H]4CCCN4C(=O)[C@@H](Cc4ccccc4)N3C2=O)C[C@H]2c3cccc4[nH]cc(c34)C[C@@H]21 | · | · | –[11.4 µM]
COc1ccc(CCN2C(=NC(=O)CCC(=O)O)SC3CS(=O)(=O)CC32)cc1OC (stereo not drawn) | – | – | 13µM
C[C@H]1NC(=O)NC1=O | · | · | –
Cc1ccc(S(=O)(=O)N2CCCCC2)cc1C(=O)c1nccn1C | – | 10 | –
COC(=O)c1ccc(-c2nc3ccccc3o2)cc1 | · | – | –
COc1ccccc1NC(=O)c1ccc(NS(=O)(=O)c2c(C)noc2C)cc1 | – | – | –
CS(=O)(=O)N1CCC2(CCN(Cc3nccs3)CC2)CC1 | · | · | –[11.4 µM]
Cc1ccc(N=c2oc3cc(O)ccc3cc2C(N)=O)cc1 | 9.34 | ? | 12.6µM
O=C(Cn1nnc(-c2ccccc2F)n1)Nc1ccc(C(=O)N2CCOCC2)cc1 | – | – | –
COc1ccc(Oc2ncc3nc(C)c(=O)n(Cc4ccc(F)cc4)c3n2)cc1 | · | · | –[11.4 µM]
COc1ccc(Br)cc1C(=O)Nc1ccc(N2CCN(S(C)(=O)=O)CC2)cc1 | – | 12 | –
C=CCn1c(-c2cccs2)nc2nc3ccccc3nc21 | · | – | 20µM
C=CCn1c(C)cc(C(=O)CSc2nnc(Cc3ccccc3)o2)c1C | – | · | –
COc1ccc(-c2cn3cc(Cl)ccc3n2)cc1OC | – | 2.8 | ?
CO[C@H]1COC(=O)[C@@H](Cc2ccccc2)NC(=O)[C@@H](C)COC(=O)CCC[C@@H]1C | · | · | –[11.4 µM]
COC(=O)C/C=C\[C@H](C)[C@@H](OCc1ccccc1Br)C(C)C | · | · | –[11.4 µM]
COc1cccc2[nH]c(-c3ccccn3)nc12 | · | · | 3.2µM
O=C(Nc1ccc2c(c1)oc1ccccc12)N1CCOCC1 | ? | · | 20µM
COc1ccc(-c2cc(C(=O)N3CCCCC3)no2)cc1OC | – | – | –
N#CC1=C(SCC(=O)NC2CC2)NC(=O)C(C#N)C12CCCCC2 (stereo not drawn) | – | – | –
COc1ccc(CNC(=O)c2ccc(NS(=O)(=O)c3c(C)noc3C)cc2)cc1 | – | ? | –
SMILES | Bst PK mod | GBA mod | FLuc inh
C[C@H](C(=O)c1ccccc1)[C@@H](c1ccccc1)N1CCOCC1 | · | · | –[11.4 µM]
COc1ccc(O[C@H]2C=C[C@@H](c3ccccc3)O[C@H]2COC(=O)CC/C(C)=N/O[C@@H]2O[C@H](COC(C)=O)[C@H](OC(C)=O)[C@H](OC(C)=O)[C@H]2OC(C)=O)cc1 | · | · | –[11.4 µM]
C/C(=C\C(=O)c1ccc(C)cc1)Nc1cccc(O)c1 | · | · | 5µM
O=C(c1cccc(F)c1)N1CCC2(CC1)CCN(c1ccncc1)CC2 | · | · | –[11.4 µM]
Cc1ccc(O)c(CNc2ccccn2)c1 | – | · | –
Cc1noc(C)c1C(=O)N1CCC2(CC1)CN(c1cccc(-c3ccccc3)c1)C2 | · | · | –[11.4 µM]
CCCc1ccc(S(=O)(=O)NCCc2ccncc2)cc1 | – | 7.13 | –
C[C@@](N)(C(=O)O)c1cccc(CC(=O)O)c1 | · | · | –
O=c1nc2n(c3ccccc13)Cc1ccccc1-2 | – | – | –
COc1ccc(C(=O)Nc2cc(C)on2)cc1 | · | · | 10µM
Cc1cc(C(=O)CNCc2ccco2)c(C)n1-c1ccc(F)cc1 | · | · | 25µM
CC1(C)CCC(NC(=O)[C@H](N)CCC(=O)O)CC1 | · | · | –
Cc1c(N=Cc2c(O)n(Cc3ccco3)c(=O)c3ccccc23)c(=O)n(-c2ccccc2)n1C | – | – | –
Cc1ccccc1CNc1ncnc2c1ncn2[C@@H]1O[C@@H](CO)[C@H](O)[C@@H]1O | · | · | –
Cc1nccn1-c1cc(C(C)C)c(C#N)c2nc3ccccc3n12 | – | · | –
CC(=O)c1c(C)[nH]c(C(=O)Nc2ccc3c(c2)OCCO3)c1C | – | – | 12.6µM
O=S1(=O)[C@H]([C@H]2CC3c4ccccc4C2c2ccccc23)[C@@H](N2CCCCC2)[C@@H]1c1ccccc1 | · | · | –[11.4 µM]
COC(=O)c1cc(=O)[nH]c(=O)[nH]1 | · | · | –[11.4 µM]
CN(C(=O)c1ccncc1)c1nnc(-c2ccccn2)s1 | – | – | –
c1ccc2c(c1)CCC[C@H]2C1=NCCN1 | · | · | –
c1cncc(CNc2ncncc2-c2cccnc2)c1 | · | · | –[2.29 µM]
COCCn1c(=O)c(CCc2ccccc2)nc2cnc(N(C)C)nc21 | · | · | –[11.4 µM]
COC1=CC(=O)C[C@@H](C)[C@@]12Oc1c(Cl)c(OC)cc(OC)c1C2=O | · | · | –[11.4 µM]
O=c1cc(-c2ccccc2)oc2cc(O[C@H]3O[C@H](CO)[C@@H](O)[C@H](O)[C@@H]3O)c(O)c(O)c12 | · | · | –[11.4 µM]
CCn1c(C)nc2cc(C(=O)OCCC(F)(F)F)ccc21 | – | 10.7 | –
Cn1cccc1C(=O)OCC(=O)c1cc2ccccc2o1 | – | – | 25.1µM
CC(C)CC(=O)Nc1cccc(-c2cn3ccsc3n2)c1 | – | · | 15.8µM

Assay outcomes from PubChem.
